Among all 96,000 compounds or so, about 20,000 (21%) were called active.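 The calls were made as follows: active = CYP2C19 inhibition above a set limit at 5 µM in the primary screen (cut at about 50% in these data); inactive = the rest.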 These entries were drawn from the full list.
What follows are molecules tested against Cytochrome P450 2C19 (Homo sapiens) (UniProt P33261) (assay: blockers of cytochrome P450 2C19 activity – biochemical, luminescence, ADME assay, primary screen (AID 778;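 also: plate controls were negative control wells for no effect and 2.5 mM tranylcypromine positive control for full effect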)). Conditions: CYP2C19 Supersomes, luciferin-H EGE luminescence, 30 min; at 5 µM; stronger effect = higher value.
Cytochrome P450 2C19 (Homo sapiens), sequence (P33261 whole entry, looked up): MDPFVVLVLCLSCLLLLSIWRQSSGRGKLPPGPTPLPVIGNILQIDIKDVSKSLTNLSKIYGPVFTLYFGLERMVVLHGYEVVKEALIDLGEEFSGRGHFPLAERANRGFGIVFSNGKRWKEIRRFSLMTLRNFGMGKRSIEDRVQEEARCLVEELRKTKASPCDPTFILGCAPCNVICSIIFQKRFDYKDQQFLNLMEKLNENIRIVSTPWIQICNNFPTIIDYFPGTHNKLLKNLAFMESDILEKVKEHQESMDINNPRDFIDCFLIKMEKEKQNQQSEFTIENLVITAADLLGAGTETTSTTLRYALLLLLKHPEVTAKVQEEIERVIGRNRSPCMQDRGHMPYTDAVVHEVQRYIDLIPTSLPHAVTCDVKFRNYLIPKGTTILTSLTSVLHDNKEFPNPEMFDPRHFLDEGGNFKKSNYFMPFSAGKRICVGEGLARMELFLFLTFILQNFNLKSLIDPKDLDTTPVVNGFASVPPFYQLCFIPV
For `CCOc1cc(S(=O)(=O)NC2CC(C)(C)NC(C)(C)C2)ccc1F`, the inhibition was -5.3% (inactive).
In the case of `COc1ccc2occ(C(=O)c3ccc(N=C(C)N(C)C)cc3)c2c1`, the inhibition is reported as 30.2% (inactive).
For `Cc1ccc2c(c1)-c1c(ssc1=S)C(C)(C)N2C(=O)CN1C(=O)c2ccccc2C1=O`, the inhibition was 25.1% (inactive).
With `CCOC(=O)Nc1ccc2c(c1)N(C(=O)CCN1CCN(CCO)CC1)c1ccccc1CC2` the inhibition was -24.8% (inactive).
In the case of `CC1CCN(C(NC(=O)c2ccco2)C(=O)c2ccccc2)CC1` (stereo not given), the inhibition is reported as 35.9% (inactive).
In the case of `Cc1ccoc1C(=O)Nc1cccc(Oc2ccccc2)c1`, the inhibition is reported as 5.3% (inactive).
With `O=C(O)c1cccc2c1C(=O)N(C1CCCCC1)C2` the inhibition was -19.3% (inactive).
`COc1ccc(C2=NOC3(CC(=O)N(c4ccc(C)cc4)C3=O)C2)cc1` (stereo not given) was tested, and the inhibition was -13.3% (inactive).
`CCOC(=O)Cc1csc(NC(=O)C(C)(C)C)n1` was tested, and the inhibition was 15.4% (inactive).
With `C#CCSc1nnc(-c2sc3ccccc3c2Cl)o1` the inhibition was 25.2% (inactive).
With `C=CCNC(=O)c1csc(-c2ccccc2)n1` the inhibition was 67.4% (active).
With `COc1cccc(C(=O)Nc2ccc(NC(=O)c3ccco3)cn2)c1` the inhibition was 38.7% (inactive).
For `O=C(CSCc1ccc(Br)cc1)Nc1ccc(S(=O)(=O)N2CCCCCC2)cc1`, the inhibition was 27.3% (inactive).
In the case of `COc1ccc(S(=O)(=O)N2CCCC2)c(C)c1C`, the inhibition is reported as 72.2% (active).
In the case of `O=C(CN1CCN(S(=O)(=O)/C=C/c2ccccc2)CC1)NC(=O)NCc1ccco1`, the inhibition is reported as 54% (active).
In the case of `CCOC(=O)c1cccc(NC(=O)CCc2c(C)nc3ncnn3c2C)c1`, the inhibition is reported as 2.3% (inactive).
With `CC(C)C(=O)Nc1cccc(C(=O)Nc2ccc3c(c2)OCO3)c1` the inhibition was 30.7% (inactive).
In the case of `Cc1ccc(C(C)C)c(OCc2nnc(SCC(=O)Nc3nccs3)n2C)c1`, the inhibition is reported as 17% (inactive).
In the case of `COc1ccccc1N1CCN(C(=O)c2cc3c(-c4ccc(Cl)cc4)nn(C)c3s2)CC1`, the inhibition is reported as 74.1% (active).
In the case of `Cc1ccccc1S(=O)(=O)Cc1ccc(C(=O)NCCN2CCCCC2C)o1` (stereo not given), the inhibition is reported as 4.1% (inactive).
For `COc1ccccc1CNC(=O)Cn1cc2c(n1)CCCC2`, the inhibition was 20.5% (inactive).
In the case of `CCCn1c(C(O)c2ccc(OCC)cc2)nc2ccccc21` (stereo not given), the inhibition is reported as 90.6% (active).
`CCCCCN(C(=O)NC(=O)Nc1ccccc1OC)S(C)(=O)=O` was tested, and the inhibition was 39.3% (inactive).
For `COc1ccc(-c2nn3c(-c4ccccc4)nnc3s2)cc1OC`, the inhibition was 0.9% (inactive).
`Cn1c2c(c(=O)n(C)c1=O)[C@@H]1c3c(ccc4ccccc34)OC[C@@H]1CO2` was tested, and the inhibition was 33.8% (inactive).
`CC(C)c1ccc(-c2nn[nH]n2)cc1` was tested, and the inhibition was 25.4% (inactive).
With `COc1ccc(N2C(=O)CCC(C(=O)N(C)C3CCCCC3)C2c2ccc(OC)c(OC)c2)cc1` (stereo not given) the inhibition was 20.3% (inactive).
For `Cc1cc(NC(=O)c2cc(-c3cccs3)on2)nn1Cc1ccc(Cl)cc1`, the inhibition was 2% (inactive).
`COc1ccc(CCN(Cc2cc3cccc(C)c3[nH]c2=O)C(=O)N2CCCC2)cc1OC` was tested, and the inhibition was 15.5% (inactive).
In the case of `CC(Nc1nc(N2CCCC2)nc2ccccc12)c1ccccc1` (stereo not given), the inhibition is reported as 15.5% (inactive).
For `COc1ccc(S(=O)(=O)N2CCC(C(=O)N3CCOCC3)CC2)cc1OC`, the inhibition was 7.3% (inactive).
With `COC(=O)c1ccc(NC(=O)CN(c2ccc(C)cc2)S(=O)(=O)c2c(C)n[nH]c2C)cc1` the inhibition was 35% (inactive).
With `COc1ccccc1Nc1ncc(C(C)=O)c(C)n1` the inhibition was 1.3% (inactive).
In the case of `O=S(N1CCCCCC1)C12CC3CC(CC(C3)C1)C2` (stereo not given), the inhibition is reported as 77.6% (active).
With `O=C1c2ccccc2C(=O)c2c1cccc2N1CCN(CCO)CC1` the inhibition was 1.4% (inactive).
`CC(=O)N=c1ncn(CC(COC(C)=O)OC(C)=O)c2nc[nH]c12` (stereo not given) was tested, and the inhibition was 4.1% (inactive).
With `COc1ccccc1NC(=O)CC(NCCN(C)C)C(=O)O` (stereo not given) the inhibition was -1.5% (inactive).
`O=C1CC(c2ccccc2)C(=O)N1c1cccc(O)c1` (stereo not given) was tested, and the inhibition was 60.7% (active).
In the case of `O=C(Nc1ccc(-c2nnc(-c3ccccc3)o2)cc1)C1CCCO1` (stereo not given), the inhibition is reported as 17.1% (inactive).
In the case of `COC(=O)c1ccc(NC(=O)CSc2nnc(Cc3cccn3C)n2-c2ccc(F)cc2)cc1`, the inhibition is reported as 22.5% (inactive).
In the case of `COc1ccc(Cl)cc1S(=O)(=O)Nc1cccc(C(=O)O)c1`, the inhibition is reported as 13.4% (inactive).
With `CCCS(=O)(=O)N1CCCC(C(=O)NCc2ccco2)C1` (stereo not given) the inhibition was -10.8% (inactive).
With `CCOC(=O)C1=C(CSc2nnnn2C)N(C)C(=O)NC1c1ccccc1` (stereo not given) the inhibition was 79.5% (active).
`COC(=O)c1ccc(Oc2nc(Nc3ccc(F)cc3)nc(N3CCCC3)n2)cc1` was tested, and the inhibition was 32.3% (inactive).
In the case of `CCOC(=O)c1oc2ccccc2c1NC(=O)c1cccs1`, the inhibition is reported as 5.8% (inactive).
`CC(=O)N1CCN(C(=O)Nc2cccc(C(F)(F)F)c2)CC1` was tested, and the inhibition was 8.1% (inactive).
With `Cn1c(-c2ccc(F)cc2)cnc1SCC(=O)NCc1ccco1` the inhibition was 10.8% (inactive).
`CCOC(=O)c1cc(-c2ccc(Cl)s2)nc2c1c(C)nn2C` was tested, and the inhibition was 17.2% (inactive).
In the case of `COc1ccc(N(CC(=O)NC(C)(C)C)C(=O)c2ccco2)cc1`, the inhibition is reported as -6.7% (inactive).
For `CC(C)NS(=O)(=O)c1ccc(CCC(=O)N2CCOCC2)cc1`, the inhibition was 14.2% (inactive).
With `COc1cc(NC(=O)N2CCOCC2)cc(OC)c1` the inhibition was -9.7% (inactive).
For `COc1ccccc1N1CCN(C(=O)c2cc(-c3ccc(Br)cc3)on2)CC1`, the inhibition was -2.9% (inactive).
With `CCOc1ccc(-c2cn(S(=O)(=O)c3cccc4nsnc34)nc2N)cc1` the inhibition was 3.8% (inactive).
With `COc1ccc(-c2cc(C(=O)n3cnc4ccccc43)c3ccccc3n2)cc1` the inhibition was 74.8% (active).
`CCc1ccccc1NC(=O)CSc1nnc([C@@H](NC(=O)OC(C)(C)C)C(C)C)o1` was tested, and the inhibition was 8% (inactive).
`O=C(COC(=O)c1ccc2c(c1)OCCO2)NCc1ccccc1` was tested, and the inhibition was 6.9% (inactive).
With `COc1ccc(/C(N)=N/OC(=O)Oc2ccccc2)cc1` the inhibition was 58.6% (active).
For `CCOC(=O)C1C(=O)NCC1c1ccccc1` (stereo not given), the inhibition was -0.1% (inactive).
In the case of `CC(C)(C)NC(=O)NC(=O)COC(=O)CCC1CCCCC1`, the inhibition is reported as -4.7% (inactive).
`CC(CC(=O)Nc1cc(C(F)(F)F)ccc1Cl)c1ccccc1` (stereo not given) was tested, and the inhibition was 61% (active).
`O=C1c2ccccc2C(=O)N1CCCc1nc(-c2ccccc2)no1` was tested, and the inhibition was 9.5% (inactive).
`Oc1ccc(-c2onc3ccc(Cl)cc23)cc1` was tested, and the inhibition was 19% (inactive).
With `CCSc1nc(=S)n(CC)c(C)c1C(C)=O` the inhibition was -23.9% (inactive).
In the case of `COc1ccc(C2C(C#N)=C(N)Oc3n[nH]c(C)c32)cc1CN1CCN(c2ccc(F)cc2)CC1` (stereo not given), the inhibition is reported as 70.4% (active).
With `Cc1nn(Cc2ccc(C(=O)N3N=C(C(F)F)CC3(O)C(F)F)cc2)c(C)c1[N+](=O)[O-]` (stereo not given) the inhibition was 10% (inactive).
`CCOc1ccc(-c2c(C)n([O-])c3c([n+]2=O)CCCC3)cc1` was tested, and the inhibition was 9.2% (inactive).
In the case of `COC(=O)Nc1ccc(S(=O)(=O)N(C)CC(F)(F)C(F)F)cc1`, the inhibition is reported as 58.8% (active).
With `Cc1c(CCO)c(=O)[nH]n1C(=O)c1c(F)cccc1F` the inhibition was 10% (inactive).
In the case of `CCc1ccccc1NC(=O)/C(=C/c1ccccc1)c1ccccc1`, the inhibition is reported as 28.8% (inactive).
`COc1ccccc1NC(=O)CSc1nc2sc(C)c(C)c2c(=O)n1Cc1ccco1` was tested, and the inhibition was 92.9% (active).
In the case of `O=S(=O)(Nc1ccccn1)c1ccc(Oc2ccccc2)cc1`, the inhibition is reported as 90.2% (active).
In the case of `COc1ccc(C(=O)/C=C/Nc2ccccn2)cc1`, the inhibition is reported as 46.4% (inactive).
In the case of `O=[N+]([O-])c1ccccc1OCCCCN1CCCCC1`, the inhibition is reported as 1% (inactive).
`Cc1cc(NC(=O)c2cccc(N3C(=O)CCC3=O)c2)no1` was tested, and the inhibition was 3% (inactive).
In the case of `O=C(c1cccc(F)c1)N1CCN(c2ccc([N+](=O)[O-])c(N3CCCCC3)c2)CC1`, the inhibition is reported as 49% (inactive).
With `CC(C)Oc1ccc(CCc2n[nH]c(=S)n2Cc2ccccc2)cc1` the inhibition was 16.7% (inactive).
With `O=C(O)CCC(=O)N(Cc1ccco1)c1nc(-c2ccccc2)cs1` the inhibition was 2.5% (inactive).
With `O=C(NCc1ccco1)c1cc(-c2cccnc2)nc2ccc(Cl)cc12` the inhibition was 0.7% (inactive).
For `O=C(NC1CCN(Cc2ccccc2)CC1)c1ccccc1F`, the inhibition was 6.3% (inactive).
`CCOC(=O)Cc1csc(NC(NC(=O)OCC)(C(F)(F)F)C(F)(F)F)n1` was tested, and the inhibition was 13.5% (inactive).
With `c1ccc(COc2nsnc2N2CCOCC2)cc1` the inhibition was 98.5% (active).
For `O=C(CC1CCCCC1)Nc1c2c(nn1-c1ccc(F)cc1)CS(=O)(=O)C2`, the inhibition was 5% (inactive).
In the case of `CC(C)(CNCC(O)c1ccccc1)N1CCOCC1` (stereo not given), the inhibition is reported as -1.1% (inactive).
`O=C(c1ccc2c(c1)N(Cc1ccc(F)cc1)C(=O)CS2)N1CCOCC1` was tested, and the inhibition was 23.9% (inactive).
For `CCc1nc(C)cn1S(=O)(=O)c1cc(OC)c(C)cc1C`, the inhibition was 45.7% (inactive).
`Cc1nn(C)c(Oc2ccccc2)c1CCNS(=O)(=O)c1ccc(F)cc1` was tested, and the inhibition was 96.7% (active).
With `COc1ccc(NC(=O)CN2CCN(S(=O)(=O)c3ccc(F)cc3)CC2)cc1Cl` the inhibition was 0.5% (inactive).
`Cc1cccc(C)c1NC(=O)CCS(=O)(=O)c1cccc2nsnc12` was tested, and the inhibition was 10.7% (inactive).
In the case of `CCC(C)NC(=O)c1cc(Cl)ccc1OC` (stereo not given), the inhibition is reported as 22% (inactive).
`O=C1C=C(c2ccc(Cl)cc2)C(=O)N1Nc1ccccc1` was tested, and the inhibition was 19.7% (inactive).
In the case of `CC(C)NC(=O)C(=O)NCCN1CCN(S(=O)(=O)c2ccc(Cl)cc2)CC1`, the inhibition is reported as 7.4% (inactive).
For `Cc1ccc(-c2noc(CSc3nnc(-c4ccccc4)n3C)n2)cc1`, the inhibition was 88.2% (active).
In the case of `O=C(O)CN(Cc1ccco1)S(=O)(=O)c1ccccc1`, the inhibition is reported as -12.5% (inactive).
In the case of `COC(=O)C1C(=O)c2c([nH]c(C(=O)OCCSC)c2C)CC1C` (stereo not given), the inhibition is reported as 10.1% (inactive).
With `COc1ccc(-c2noc(-c3cccc(OC)c3OC)n2)cc1OC` the inhibition was 22.7% (inactive).
With `COc1ccc(Nc2cc(C)nc(-n3nc(C)cc3C)n2)cc1` the inhibition was 46% (inactive).
In the case of `CCN(CC)C(=O)CCC(=O)Nc1ccc(C(=O)OC)cc1`, the inhibition is reported as 33.7% (inactive).
`CCCN1CC=C2C(C#N)=C(N)C(C#N)(C#N)C(c3cc(OC)ccc3OC)C2C1` (stereo not given) was tested, and the inhibition was 16.6% (inactive).
With `Cc1ccc(NC(=O)C(C)c2cccc(C(=O)c3ccccc3)c2)cc1` (stereo not given) the inhibition was 92.1% (active).
With `O=C(Nc1nsc(-c2ccccc2)n1)c1ccncc1` the inhibition was 93.3% (active).
In the case of `COc1cccc(N=c2oc3c(C)ncc(CO)c3cc2C(N)=O)c1`, the inhibition is reported as 21.1% (inactive).
For `Cc1noc(C)c1C(=O)OCC(=O)/C=C1\N(C)c2ccccc2C1(C)C`, the inhibition was 60.2% (active).
With `CC(=O)N(CC1CCCO1)C1(C(=O)NC2CCCC2)CCCCC1` (stereo not given) the inhibition was 3.8% (inactive).
`CCC(Oc1ccccc1)C(=O)NCc1cccnc1` (stereo not given) was tested, and the inhibition was 67.7% (active).
In the case of `Cc1cc(=O)oc(C)c1C(=O)N1CCCCC1`, the inhibition is reported as 20.5% (inactive).
